The panel holds about 83,000 compounds, 20% with a hit somewhere; the sample as a whole holds those more often.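 Activity criterion: percent growth below 10, measured after cells in 96-well plates were exposed to a single compound concentration for 48 hours.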 Calls of active or inactive are those of the source.
Experiments:
Assay in all cases: NCI-60 one-dose screen, 48 h (100 = growth as untreated, 0 = no growth, -100 = all killed)
Conditions in all cases: 10 µM unless noted
[1] = test system: HCT-15 colon
[2] = test system: HT29 colon
[3] = test system: SNB-75 CNS
[4] = test system: SNB-19 CNS
[5] = test system: U251 CNS
[6] = test system: PC-3 prostate
[7] = test system: SK-MEL-5 melanoma
[8] = test system: UACC-62 melanoma
[9] = test system: LOX IMVI melanoma
[10] = test system: SK-MEL-28 melanoma
[11] = test system: SK-MEL-2 melanoma
[12] = test system: EKVX NSCLC
[13] = test system: SN12C renal
[14] = test system: UO-31 renal
[15] = test system: TK-10 renal
[16] = test system: ACHN renal
[17] = test system: CAKI-1 renal
[18] = test system: CCRF-CEM leukemia
[19] = test system: MOLT-4 leukemia

Measured: growth

Cc1ccc(S(=O)(=O)NNC(=O)/C(=C\c2ccc(Cl)cc2)c2nc3ccccc3s2)cc1
inactive: [1] 79.5% | [2] 106% | [3] 68.4% | [4] 88.3% | [5] 97.5% | [6] 90.5% | [7] 94.9% | [8] 80.7% | [9] 90.5% | [10] 101% | [11] 99.4% | [12] 91.1% | [13] 92.5% | [14] 75.1% | [15] 132% | [16] 97.7% | [17] 83.8% | [18] 83.6% | [19] 80.1%

CCCCCC(=O)Oc1ccc(/C(=C(/C)Cc2ccc(OC)cc2)c2ccc(OCCCN(C)C)cc2)cc1
active: [10] -1.63%
inactive: [1] 24.6% | [2] 10.8% | [3] 77% | [4] 84.1% | [5] 56.2% | [6] 86.2% | [7] 63.5% | [8] 47.7% | [9] 50.7% | [11] 114% | [12] 88.7% | [13] 79.5% | [14] 58.6% | [15] 100% | [16] 91.9% | [17] 78.3% | [18] 68.1% | [19] 53.5%

CC(=O)CCC(=O)OCc1cc(=O)c(O)co1
inactive: [1] 98.2% | [2] 101% | [3] 104% | [4] 104% | [5] 107% | [6] 98.7% | [7] 105% | [8] 103% | [9] 94.6% | [10] 98.1% | [11] 113% | [12] 109% | [13] 104% | [14] 97.1% | [15] 98.5% | [16] 101% | [17] 102% | [18] 98% | [19] 102%

CC(Oc1ccc(C(=O)O)cc1C(F)(F)F)c1ccc(Oc2ccccc2)cn1 (centres undefined)
inactive: [1] 80.6% | [2] 121% | [3] 90.1% | [4] 96.7% | [5] 94.4% | [6] 108% | [7] 98.7% | [8] 91.8% | [9] 97% | [10] 95.1% | [11] 123% | [12] 103% | [13] 98.3% | [14] 79.2% | [15] 99.5% | [16] 104% | [17] 95.9% | [18] 101% | [19] 106%

O=S(=O)(Nc1ccc(-n2cnc3cc(-c4ccc(O)cc4)ccc32)cc1)c1ccccc1
inactive: [1] 87.2% | [2] 95.3% | [3] 88.1% | [4] 90.1% | [5] 65.2% | [6] 90.7% | [7] 66.8% | [8] 82.3% | [9] 81% | [10] 104% | [11] 83.2% | [12] 98.4% | [13] 73.4% | [14] 51.3% | [15] 113% | [16] 80.6% | [17] 68.7% | [18] 69.9% | [19] 71.7%

COc1cc2c(c(O)c1Cl)C(=O)c1c(O)cc(C[C@H](C)O)cc1[C@H]2[C@H]1c2cc(C[C@H](C)O)cc(O)c2C(=O)c2c1cc(OC)c(Cl)c2O
active: [1] 8.82% | [2] 9.65% | [3] -3.83% | [5] 8.26% | [7] -65.7% | [8] 0.814% | [9] 7.32% | [11] -31.6% | [13] 8.13% | [14] 2.84% | [16] -5.77% | [17] 8.67%
inactive: [4] 18% | [6] 16.7% | [10] 38.2% | [12] 13.5% | [15] 31.8% | [18] 18.6% | [19] 14.9%

CCCCCCCCO/N=C\c1c2c(O)c3c(O)c(C)c4c(c3c1O)C(=O)C(C)(O/C=C\C(OC)C(C)C(OC(C)=O)C(C)C(O)C(C)C(O)C(C)/C=C\C=C(\C)C(=O)N2)O4 (centres undefined)
inactive: [1] 19.1% | [3] 36% | [4] 29.2% | [5] 13.7% | [6] 13.1% | [7] 17.7% | [8] 26.2% | [9] 30.2% | [10] 51.5% | [12] 22.5% | [13] 21.8% | [14] 17.7% | [15] 30% | [16] 25% | [17] 13.1% | [18] 19.8% | [19] 12.9%
active: [2] 2.82% | [11] -31.4%

Cn1nc(CC#N)c2c(=N)n(N)cnc21
inactive: [1] 111% | [2] 116% | [3] 87.4% | [4] 111% | [5] 99.4% | [6] 96.2% | [7] 111% | [8] 103% | [9] 103% | [10] 121% | [11] 113% | [12] 94.4% | [13] 98.6% | [14] 80.1% | [15] 104% | [16] 108% | [17] 95.3% | [18] 126% | [19] 94.7%

O=C(CCN1CCCC1)Nc1ccc2c(NCCCCc3ccccc3)c3ccccc3nc2c1
inactive: [1] 17% | [3] 16.6% | [8] 65.2% | [12] 38.3% | [14] 37% | [16] 24.8%
active: [2] 6.39% | [4] -49.5% | [5] -57.8% | [6] -56.8% | [7] -30.9% | [9] -89.3% | [10] -63.4% | [11] -7.21% | [13] -60.8% | [15] -36.5% | [17] 9.94% | [18] -25.2% | [19] -26.2%

C/C(=N\NC(=O)CSc1nc2ccccc2c(=O)n1CCc1ccc(S(N)(=O)=O)cc1)c1ccccn1
inactive: [1] 26.8% | [2] 31.5% | [3] 74.5% | [4] 46.6% | [5] 31.8% | [6] 50.7% | [7] 24.9% | [8] 19.5% | [9] 13.8% | [10] 37.6% | [11] 47.2% | [12] 30.5% | [13] 38.5% | [14] 29.8% | [15] 34.5% | [16] 21.2% | [17] 37.6% | [18] 20.6% | [19] 17.7%

CCc1ccc(CNc2ccc(N3CCOCC3)c(C(=O)O)c2)cc1
inactive: [1] 104% | [2] 96.4% | [3] 99.2% | [4] 107% | [5] 103% | [6] 106% | [7] 102% | [8] 102% | [9] 96.8% | [10] 107% | [11] 82.7% | [12] 98.3% | [13] 108% | [14] 89.5% | [15] 94% | [16] 103% | [17] 97.2% | [18] 102% | [19] 99.2%

CCCCCCNC(=O)Nc1ccc2cc3ccc(NC(=O)NCCCCCC)cc3nc2c1
inactive: [1] 88.7% | [2] 20.2% | [6] 21.5% | [11] 11.3% | [12] 48.7% | [14] 94.2% | [15] 97.8% | [16] 96.7% | [17] 71.4%
active: [3] -16.3% | [4] -47.9% | [5] -89.1% | [7] 3.38% | [8] -79% | [9] -79.7% | [10] -65.4% | [13] -72.7% | [18] 0.631% | [19] -45%

Nc1c(C(=O)Nc2cccc3cnccc23)sc2nc3c(cc12)CN(Cc1ccccc1)CC3
inactive: [1] 107% | [2] 108% | [3] 96.5% | [4] 99.6% | [5] 108% | [6] 91.3% | [7] 98.8% | [8] 96.4% | [9] 103% | [10] 111% | [11] 116% | [12] 101% | [13] 97.5% | [14] 75.5% | [15] 140% | [16] 99.9% | [17] 90.1% | [18] 109% | [19] 107%

c1ccc(-c2c(-c3ccccc3)[n+](Cc3ccc4ccccc4c3)c(-c3cccc4ccccc34)n2Cc2ccc3ccccc3c2)cc1
active: [1] -52.9% | [2] -49.7% | [3] -57.9% | [4] -68.9% | [5] -94.9% | [6] -60.8% | [7] -98.4% | [8] -64.8% | [9] -98.9% | [10] -71.8% | [11] -77.9% | [12] -10.9% | [13] -81.6% | [14] -93.5% | [15] -78% | [16] -100% | [17] -97.2% | [18] 1.74% | [19] -25.8%

Cc1ccc(-n2cc(-c3ccccc3)c3c2N=NN2CCN=C32)cc1
inactive: [1] 101% | [2] 110% | [3] 72.1% | [4] 92.2% | [5] 99.1% | [6] 86.4% | [7] 99.1% | [8] 82.3% | [9] 97.7% | [10] 109% | [11] 103% | [12] 87.5% | [13] 96% | [14] 74.5% | [15] 141% | [16] 105% | [17] 68.7% | [18] 101% | [19] 97.3%

Cc1ccc(/C=C(/C#N)n2nnc3cccc(F)c32)cc1
inactive: [4] 16.2% | [5] 13.9% | [6] 20.8% | [8] 13.2% | [10] 52.4% | [11] 14.6% | [12] 37.6% | [13] 12.7% | [14] 15.6% | [15] 25.5% | [16] 18.5% | [17] 20.1%
active: [1] 5.46% | [2] 9.94% | [3] -35.7% | [7] -55.2% | [9] -14.7% | [18] 4.82% | [19] 5.52%

Source: PubChem BioAssay (NCI)
